Drawing on ChEMBL document CHEMBL3433997, “St. Jude Leishmania screening dataset” (2016), this text covers inhibition for 40 compounds.

One experiment deals with Solute carrier family 2, facilitated glucose transporter member 1 (Homo sapiens) (UniProt P11166). Put plainly: ST_JUDE_LEISH: Cytotoxicity at 2uM final concentration against transgenic Leishmania Mexicana promastigotes LmGLUT1 that are glucose transport deficient and complemented with the human glucose transporter GLUT1. Activity is measured by DNA content using SYBR green in vitro. It is filed as functional.
Sequence of Solute carrier family 2, facilitated glucose transporter member 1 (Homo sapiens) (P11166 whole entry): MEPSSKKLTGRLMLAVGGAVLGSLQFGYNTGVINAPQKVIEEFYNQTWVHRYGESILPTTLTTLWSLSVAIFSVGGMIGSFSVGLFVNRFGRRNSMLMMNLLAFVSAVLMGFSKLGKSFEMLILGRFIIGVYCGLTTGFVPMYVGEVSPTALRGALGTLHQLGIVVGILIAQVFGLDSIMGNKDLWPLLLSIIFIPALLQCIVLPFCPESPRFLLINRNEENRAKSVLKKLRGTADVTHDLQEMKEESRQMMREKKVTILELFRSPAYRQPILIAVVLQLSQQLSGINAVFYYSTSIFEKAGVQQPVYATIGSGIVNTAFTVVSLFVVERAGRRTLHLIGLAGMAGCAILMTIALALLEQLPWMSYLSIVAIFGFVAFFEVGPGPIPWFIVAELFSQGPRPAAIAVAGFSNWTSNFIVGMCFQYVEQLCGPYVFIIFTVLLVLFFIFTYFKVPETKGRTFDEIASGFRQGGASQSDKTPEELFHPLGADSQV
Turning to `N#Cc1ccc(-c2ccc(C(=O)NCCCCN3CCC(c4cn(CCO)c5ccccc45)CC3)cc2)cc1`, the inhibition is -0.57%.

For the compound `CN1CCN(CC2(Nc3nccc(NCc4ccc(Cl)cc4Cl)n3)CCCCC2)CC1`, the inhibition was 6.66%.

As to `COc1cc2c(c(Cl)c1OC)CCN(C(=O)C(F)(F)F)CC2c1ccccc1` (stereo not given), the inhibition stood at 6.36%.

With `OC(CNC1CCCCC1)Cn1c2ccccc2c2ccccc21` (stereo not given), the inhibition stood at 9.36%.

With `COCCOC(=O)C(=O)c1c(-c2ccccc2)c(-c2ccc(OC)c(OC)c2)c2c3cc(OC)c(OC)cc3ccn12`, the inhibition was determined as 4.89%.

For the compound `COc1ccc2nccc([C@@H](O)CN3CCC(NCc4ccc5c(n4)NCCC5)CC3)c2c1`, the inhibition is 6.88%.

For `CC(C)(C)[C@@H](Nc1ccc(C#N)c2ccccc12)C(=O)NC1(Cc2ccc(O)c(Br)c2)CCCC1`, the inhibition is 2.05%.

On to `CCOC(=O)/C(=N\OC(C(=O)OC(C)(C)C)c1ccccc1)c1csc(NC(c2ccccc2)(c2ccccc2)c2ccccc2)n1` (stereo not given), for which the inhibition was found to be 0.73%.

As to `Cc1cc(SC(C)(C)C)cc2c(Cl)c(C(N)=O)cnc12`, the inhibition amounted to 89%.

`COc1cc(NC(=O)CCCN2CCN(c3cccc(Cl)c3Cl)CC2)ccc1N1CCN(C(C)C)CC1`: the inhibition is -2.72%.

As to `O=C(NCc1cc2c(cc1Cl)OCO2)c1ccc(CNC2CCN(Cc3ccccc3)CC2)cc1`, the inhibition came to 0.15%.

As for `Cc1nc(O)c2c(ccc3ccc(CNc4ccc(C(=O)N[C@@H](CCC(=O)O)C(=O)O)c(F)c4)cc32)n1`, the inhibition was -0.83%.

With `CN(C)CCC1CCCc2ccc(NC(=O)Nc3cccc(Cl)c3Cl)cc21` (stereo not given), the inhibition came out at 1.81%.

With `Cc1cc(NC2CCCC2)nc(Nc2ccccc2)n1`, the inhibition was determined as 16.4%.

For `CN1CCCc2ccc(NC(=O)c3cnc(-c4ccccc4)cn3)cc21`, the inhibition is 0.24%.

As to `O=C(NCCNc1noc(-c2sccc2Br)n1)c1ccc(Cl)cc1`, the inhibition was -1.4%.

As for `CC(CCc1ccccc1)NCC(O)c1ccc2c(c1)S(=O)(=O)c1ccccc1N2` (stereo not given), the inhibition came to 1.67%.

Consider `CCOc1ccc(-c2cc3nc(C4CCNCC4)c(C(=O)Nc4ccc(C)cc4Cl)cn3n2)cc1`, for which the inhibition amounted to 4.75%.

As to `CC(C)C[C@H](NC(=O)c1cccc(F)c1)C(=O)N[C@H](/C=N/NC(=O)c1ccccc1)CCc1ccccc1`, the inhibition was -1.39%.

As to `Cc1cc(Nc2c(C(N)=O)cnc3cc(-c4ccoc4)ccc23)ccc1N1CCN(C)CC1`, the inhibition is -1.39%.

On to `COc1cc(C(=O)Nc2cccc(-c3nc4ccccc4[nH]3)c2)cc(OC)c1OC`, for which the inhibition came out at 4.34%.

On to `O=C(NC1CC1)c1ccc(N2CCC(Cc3ccccc3)CC2)nc1`, for which the inhibition is 3.46%.

In the case of `N=C(N)Nc1nc(-c2cccc(NC(=O)C(F)(F)F)c2)cs1`, the inhibition came out at 2.35%.

Consider `O=C(/C=C/c1ccc(Cl)c(Cl)c1)NCCCCCN1CC[C@H](NC(=O)c2sc3ccccc3c2Cl)C1`, for which the inhibition stood at 5.64%.

Regarding `Cc1ccccc1CNc1noc(-c2c(F)cccc2Cl)n1`, the inhibition was determined as 4.28%.

Consider `CC(=O)Nc1ccc(CN2CCc3ccc(NS(=O)(=O)c4ccc(-c5cccc(C(F)(F)F)c5)cc4)cc3CC2)s1`, for which the inhibition is 2.54%.

As for `Cc1cc(N[C@@H](CC(C)C)C(=O)NCc2cccc(F)c2)nc(NCCc2ccc(F)cc2)n1`, the inhibition stood at 4.5%.

On to `CCOc1ccc(C(=O)Nc2cc(Br)c3c(c2)CNCC3)cc1Br`, for which the inhibition turned out to be 11.7%.

In the case of `CCCCOc1c(CNCCCCCCNCc2ccc3ccccc3c2OCCCC)ccc2ccccc12`, the inhibition worked out at 99.5%.

Regarding `O=C(Nc1cccc(-c2cccc(-c3nc4cc(C(F)(F)F)ccc4[nH]3)c2)c1)c1ccncc1`, the inhibition is 5.04%.

For the compound `COc1ccc(-c2ccc3c(-c4cccc(S(C)(=O)=O)c4)cnc(N)c3c2)cc1`, the inhibition stood at 0.83%.

On to `Cc1csc(-c2ncc(OC[C@@H](N)Cc3ccccc3)cc2-c2ccc3[nH]nc(C)c3c2)c1`, for which the inhibition came to 2.54%.

`Clc1ccc(OCc2ccccc2)c(-c2nc(-c3nc4ccc(Cl)cc4[nH]3)cs2)c1`: the inhibition was determined as 3.08%.

Consider `COc1ccc(CCON2C(=N)N=C(N)NC2(C)C)cc1OC`, for which the inhibition is 2.04%.

On to `c1cc2[nH]c(CCc3nc4cc(C5=NC6CCCCC6N5)ccc4[nH]3)nc2cc1C1=NC2CCCCC2N1` (stereo not given), for which the inhibition is 19.7%.

On to `O=C(/C=C/c1ccc(Cl)c(Cl)c1)NCCCCCN1CCC(NC(=O)NC2CCCCCC2)CC1`, for which the inhibition was -0.58%.

In the case of `Cc1cccc2nc(-c3ccc(-c4ccc(CNCCNC(=O)c5ccnn5C)cc4)s3)[nH]c12`, the inhibition came to 9.45%.

`C=CCN1C(=O)c2[nH]nc(-c3cc(C)c(C)cc3O)c2C1c1cccc(Br)c1` (stereo not given): the inhibition is 2.03%.

With `COc1ccc(CNCc2cccc(-c3cccc(-c4nc5cccc(C)c5[nH]4)c3)c2)cc1`, the inhibition was determined as 9.14%.

Turning to `COc1cc2nc(N3CCC(CNC(=O)c4ccc(-c5ccc(C(F)(F)F)cc5)cc4)CC3)nc(N)c2cc1OC`, the inhibition came to 2.82%.

The target of a further experiment is Hexose transporter 1 (Plasmodium falciparum) (UniProt O97467). Put plainly: ST_JUDE_LEISH: Cytotoxicity at 2uM final concentration against transgenic Leishmania Mexicana promastigotes LmPfHT that are glucose transport deficient and complemented with the Plasmodium falciparum hexose transporter. Activity is measured by DNA content using SYBR green in vitro. The format is functional.
For the compound `N#Cc1ccc(-c2ccc(C(=O)NCCCCN3CCC(c4cn(CCO)c5ccccc45)CC3)cc2)cc1`, the inhibition is -0.13%.

`CN1CCN(CC2(Nc3nccc(NCc4ccc(Cl)cc4Cl)n3)CCCCC2)CC1`: the inhibition is 7.74%.

`COc1cc2c(c(Cl)c1OC)CCN(C(=O)C(F)(F)F)CC2c1ccccc1` (stereo not given): the inhibition is 5.47%.

As for `OC(CNC1CCCCC1)Cn1c2ccccc2c2ccccc21` (stereo not given), the inhibition is 7.72%.

`COCCOC(=O)C(=O)c1c(-c2ccccc2)c(-c2ccc(OC)c(OC)c2)c2c3cc(OC)c(OC)cc3ccn12`: the inhibition is 2.7%.

As for `COc1ccc2nccc([C@@H](O)CN3CCC(NCc4ccc5c(n4)NCCC5)CC3)c2c1`, the inhibition was 6.43%.

For `CC(C)(C)[C@@H](Nc1ccc(C#N)c2ccccc12)C(=O)NC1(Cc2ccc(O)c(Br)c2)CCCC1`, the inhibition was 3.09%.

Consider `CCOC(=O)/C(=N\OC(C(=O)OC(C)(C)C)c1ccccc1)c1csc(NC(c2ccccc2)(c2ccccc2)c2ccccc2)n1` (stereo not given), for which the inhibition turned out to be 1.43%.

For `Cc1cc(SC(C)(C)C)cc2c(Cl)c(C(N)=O)cnc12`, the inhibition came out at 93.7%.

Take `COc1cc(NC(=O)CCCN2CCN(c3cccc(Cl)c3Cl)CC2)ccc1N1CCN(C(C)C)CC1`: the inhibition amounted to 0.8%.

For the compound `O=C(NCc1cc2c(cc1Cl)OCO2)c1ccc(CNC2CCN(Cc3ccccc3)CC2)cc1`, the inhibition came to 0.96%.

On to `Cc1nc(O)c2c(ccc3ccc(CNc4ccc(C(=O)N[C@@H](CCC(=O)O)C(=O)O)c(F)c4)cc32)n1`, for which the inhibition amounted to 0.87%.

For the compound `CN(C)CCC1CCCc2ccc(NC(=O)Nc3cccc(Cl)c3Cl)cc21` (stereo not given), the inhibition was 2.38%.

For `Cc1cc(NC2CCCC2)nc(Nc2ccccc2)n1`, the inhibition was 9.56%.

Turning to `CN1CCCc2ccc(NC(=O)c3cnc(-c4ccccc4)cn3)cc21`, the inhibition was 0.87%.

On to `O=C(NCCNc1noc(-c2sccc2Br)n1)c1ccc(Cl)cc1`, for which the inhibition stood at 3.34%.

As to `CC(CCc1ccccc1)NCC(O)c1ccc2c(c1)S(=O)(=O)c1ccccc1N2` (stereo not given), the inhibition amounted to 1.25%.

Turning to `CCOc1ccc(-c2cc3nc(C4CCNCC4)c(C(=O)Nc4ccc(C)cc4Cl)cn3n2)cc1`, the inhibition is -0.08%.

On to `CC(C)C[C@H](NC(=O)c1cccc(F)c1)C(=O)N[C@H](/C=N/NC(=O)c1ccccc1)CCc1ccccc1`, for which the inhibition was 3.32%.

For the compound `Cc1cc(Nc2c(C(N)=O)cnc3cc(-c4ccoc4)ccc23)ccc1N1CCN(C)CC1`, the inhibition was -0.31%.

Turning to `COc1cc(C(=O)Nc2cccc(-c3nc4ccccc4[nH]3)c2)cc(OC)c1OC`, the inhibition amounted to 1.94%.

`O=C(NC1CC1)c1ccc(N2CCC(Cc3ccccc3)CC2)nc1`: the inhibition is 4.8%.

On to `N=C(N)Nc1nc(-c2cccc(NC(=O)C(F)(F)F)c2)cs1`, for which the inhibition amounted to 2.8%.

With `O=C(/C=C/c1ccc(Cl)c(Cl)c1)NCCCCCN1CC[C@H](NC(=O)c2sc3ccccc3c2Cl)C1`, the inhibition was found to be 3.45%.

As for `Cc1ccccc1CNc1noc(-c2c(F)cccc2Cl)n1`, the inhibition turned out to be 5.55%.

Regarding `CC(=O)Nc1ccc(CN2CCc3ccc(NS(=O)(=O)c4ccc(-c5cccc(C(F)(F)F)c5)cc4)cc3CC2)s1`, the inhibition came to 2.18%.

For the compound `Cc1cc(N[C@@H](CC(C)C)C(=O)NCc2cccc(F)c2)nc(NCCc2ccc(F)cc2)n1`, the inhibition is 7.16%.

With `CCOc1ccc(C(=O)Nc2cc(Br)c3c(c2)CNCC3)cc1Br`, the inhibition came out at 12.7%.

For `CCCCOc1c(CNCCCCCCNCc2ccc3ccccc3c2OCCCC)ccc2ccccc12`, the inhibition came to 49.1%.

With `O=C(Nc1cccc(-c2cccc(-c3nc4cc(C(F)(F)F)ccc4[nH]3)c2)c1)c1ccncc1`, the inhibition turned out to be 7.47%.

As for `COc1ccc(-c2ccc3c(-c4cccc(S(C)(=O)=O)c4)cnc(N)c3c2)cc1`, the inhibition was 1%.

With `Cc1csc(-c2ncc(OC[C@@H](N)Cc3ccccc3)cc2-c2ccc3[nH]nc(C)c3c2)c1`, the inhibition worked out at 0.85%.

As for `Clc1ccc(OCc2ccccc2)c(-c2nc(-c3nc4ccc(Cl)cc4[nH]3)cs2)c1`, the inhibition amounted to 2.99%.

As for `COc1ccc(CCON2C(=N)N=C(N)NC2(C)C)cc1OC`, the inhibition was found to be 2.62%.

Take `c1cc2[nH]c(CCc3nc4cc(C5=NC6CCCCC6N5)ccc4[nH]3)nc2cc1C1=NC2CCCCC2N1` (stereo not given): the inhibition stood at 18.5%.

As to `O=C(/C=C/c1ccc(Cl)c(Cl)c1)NCCCCCN1CCC(NC(=O)NC2CCCCCC2)CC1`, the inhibition was found to be 1.53%.

On to `Cc1cccc2nc(-c3ccc(-c4ccc(CNCCNC(=O)c5ccnn5C)cc4)s3)[nH]c12`, for which the inhibition turned out to be 9.43%.

Turning to `C=CCN1C(=O)c2[nH]nc(-c3cc(C)c(C)cc3O)c2C1c1cccc(Br)c1` (stereo not given), the inhibition came out at 1.25%.

For `COc1ccc(CNCc2cccc(-c3cccc(-c4nc5cccc(C)c5[nH]4)c3)c2)cc1`, the inhibition is 8.38%.

As to `COc1cc2nc(N3CCC(CNC(=O)c4ccc(-c5ccc(C(F)(F)F)cc5)cc4)CC3)nc(N)c2cc1OC`, the inhibition is 2.34%.
